Most compounds without a hit are left out; they make up all but 7.1% or so of the library.
PINK1 modulator = A Quantitative High throughput Screen to Identify Chemical Modulators of PINK1 Expression | PINK1 immunofluorescence, high-content cytometry, 24 h | Potency, µM (titrated, usually from 76.6 µM), inactives show at the highest dose activation (PINK1 increase), actives largely listed as activators | actives 0.2% (n = 410,000) | AID 624263, 2012; active = well fitted activation curve with a large enough effect; inconclusive = small, poorly fitted or top-dose-only effect; cell line not stated here; also: potency is read from the fitted curve at half-maximal effect; % of control where 0% means no effect; nearly all actives have a fitted effect of over 65% in size
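Stable cell line, 250 cells/well, 12 h attachment; compounds pinned at 5 concentrations, 24 h; CCCP control. Fixed with nuclear dye, primary antibodies 12 h at 10 degrees C, secondary plus cell stain; laser-scanning cytometer read.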
IL1B secr inh = qHTS for Inhibitors of Inflammasome Signaling: IL-1-beta AlphaLISA Primary Screen | AID 743279, 2014 | actives 4.7% (n = 360,000) | activity change, % at 57.5 µM | THP-1 LPS/ATP IL-1B secretion, AlphaLISA, 16 h; active compounds read low; in the data active = activity change below about -50%; inconclusive = mostly about -30% to -49%; also: % is scaled to controls: 0 for no effect and ±100 for the full control effect
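THP-1 cells pretreated 1 hr with compounds (up to 57.5 uM final), then stimulated with LPS (250 ng/mL final) plus ATP (1.25 mM final); secreted IL-1B measured by AlphaLISA after 16 hr, decreased signal indicating inhibition.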
SW480 rerep = A quantitative high throughput screen for small molecules that induce DNA re-replication in SW480 colon adenocarcinoma cells; actives 1.8% (n = 340,000); SW480 DNA re-replication, Hoechst DNA content imaging, 48 h; Potency, µM (doses to about 46.1 µM), for the others: top-dose re-replication activation, usual class: activators; also: potency is read from the fitted curve at half-maximal effect; % of control where 0% means no effect; nearly all actives have a fitted effect of over 55% in size
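Image-based read-out: total Hoechst fluorescence of nuclei (405 nm excitation, 500-530 nm emission), with hits raising the fraction of high-intensity nuclei. SW480 colon cells incubated 48 hr with compounds at 37 C.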
MCF10A rerep = A quantitative high throughput screen for small molecules that induce DNA re-replication in MCF 10a normal breast cells; MCF 10A DNA re-replication, Hoechst nuclear intensity, 48 h; Potency, µM (highest dose often 46.1 µM), for the others: at the highest dose activity, positive = re-replication, hits mostly activators; actives 2.9% (n = 350,000); also: potency is read from the fitted curve at half-maximal effect; % of control where 0% means no effect; nearly all actives have a fitted effect of over 50% in size
ATXN2 expr inh = Primary qHTS for Inhibitors of ATXN expression; HEK-293 ATXN2-luciferase reporter, luminescence, 24 h; Potency, µM (series often up to 57 µM), for the others: at the highest dose activity change, negative = inhibition, actives largely listed as inhibitors; actives 0.72% (n = 360,000); AID 1745845, 2022; also: potency is read from the fitted curve at half-maximal effect; % is scaled to controls: 0 for no effect and ±100 for the full control effect; nearly all actives have a fitted effect of over 55% in size
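ATXN2-luciferase reporter cells (luciferase flanked by upstream and downstream ATXN2 gene portions) were treated 24 h at 37 °C with compounds at up to 57 uM. SteadyGlo luminescence gave expression; GF-AFC fluorescence gave viability.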
S2 tox = Viability Counterscreen for Primary qHTS for Inhibitors of ATXN expression. S2 cells (HEK-293 line with an ATXN2-luciferase reporter) viability, CellTiter-Fluor protease fluorescence, 24 h. Potency, µM (titrated, usually from 56.7 µM), hits mostly cytotoxic. actives 0.49% (n = 400,000). AID 651635, 2014; also: potency is read from the fitted curve at half-maximal effect; nearly all actives have a fitted effect of over 40% in size
An asterisk follows results filed as active; [ ] = remark or other dose. Unless noted, calls follow the shape of the dose curve; as a rule, active = well fitted curve in the direction sought with a large enough effect; inconclusive = small, poorly fitted or top-dose-only effect, or another doubt; inactive = no such curve, though single readings can be large; an effect the other way counts as inactive or inconclusive.

What do the screens show for `O=C(NNc1ccccc1)c1sc2ccccc2c1Cl`?
PINK1 modulator: 3.4%

Results for CC(=O)Nc1nonc1-c1nc2ccccc2n1Cc1ccccc1 ?
PINK1 modulator: inconclusive; IL1B secr inh: 16.6; SW480 rerep: inconclusive; MCF10A rerep: inconclusive; ATXN2 expr inh: -0.3%; S2 tox: inactive

What do the screens show for `CC(=O)C1=C(C)NC(SCC(=O)c2ccc(Cl)cc2)=C(C#N)C1c1ccco1` (centres undefined)?
PINK1 modulator: 1.4%[38.3 µM]; IL1B secr inh: -62.3*; SW480 rerep: -4.1%; MCF10A rerep: 12.5%; ATXN2 expr inh: -0.7%; S2 tox: inactive

Results for CCOC(=O)c1c(-c2ccccc2)oc2ccc(O)c(CN(C)C)c12 ?
PINK1 modulator: 9.8%; IL1B secr inh: inconclusive; SW480 rerep: -17.8%; MCF10A rerep: 5.0%; ATXN2 expr inh: -21.7%; S2 tox: inconclusive

How did C/C(N)=C(/C#N)C(=O)COC(=O)[C@@H](NC(=O)c1ccccc1Cl)C(C)C do in these assays?
PINK1 modulator: 0.0%; IL1B secr inh: 45.4; SW480 rerep: -56.1%; MCF10A rerep: 2.06µM*; ATXN2 expr inh: 5.4%; S2 tox: inactive

How did CC(C)(C)NCC(O)COc1ccccc1OCC1CCCO1 (centres undefined) do in these assays?
ATXN2 expr inh: 13.1%; S2 tox: inactive

How did O=C(Nc1ccc(-c2csc(Nc3ccccc3)n2)cc1)c1cc([N+](=O)[O-])cc(C(F)(F)F)c1 do in these assays?
PINK1 modulator: inconclusive; IL1B secr inh: 88.2; SW480 rerep: 14.1%; MCF10A rerep: 28.7%; ATXN2 expr inh: inconclusive; S2 tox: 12.6µM*

What do the screens show for `Cn1cc(S(=O)(=O)N2CCCCCC2)cc1C(=O)N1CCN(c2cccc(C(F)(F)F)c2)CC1`?
PINK1 modulator: 3.8%; ATXN2 expr inh: inconclusive; S2 tox: inconclusive

How did CCCS(=O)(=O)c1nc(S(=O)(=O)c2ccc(C)cc2)c(N2CCOCC2)s1 do in these assays?
PINK1 modulator: -0.8%; IL1B secr inh: -73.7*; SW480 rerep: inconclusive; MCF10A rerep: -5.4%; ATXN2 expr inh: -1.2%; S2 tox: inactive

What do the screens show for `C/C(=N\Nc1ccc([N+](=O)[O-])cc1)c1ccc(N)cc1`?
PINK1 modulator: inconclusive; IL1B secr inh: -2.0; SW480 rerep: 29.0%; MCF10A rerep: inconclusive; ATXN2 expr inh: 35.6%; S2 tox: inactive

Results for CCOCCCNC(=O)CN1C(=O)c2cccnc2Sc2ccccc21 ?
PINK1 modulator: -0.1%; ATXN2 expr inh: 0.4%; S2 tox: inactive

What do the screens show for `COc1ccc(NC(=O)/C=C/c2ccccc2)c([N+](=O)[O-])c1`?
PINK1 modulator: 11.3%; IL1B secr inh: -8.0; SW480 rerep: inconclusive; MCF10A rerep: inconclusive; ATXN2 expr inh: 19.3%; S2 tox: inconclusive

How did CN1CCN(c2ccccc2NC(=O)c2ccc(-c3ccc(Cl)cc3Cl)o2)CC1 do in these assays?
PINK1 modulator: 14.1%[38.3 µM]; IL1B secr inh: -15.9; SW480 rerep: inconclusive; MCF10A rerep: inconclusive; ATXN2 expr inh: inconclusive; S2 tox: inactive

Results for CCCCn1c(=N)n(CC(=O)c2ccc(Br)s2)c2ccccc21 ?
PINK1 modulator: 0.1%; IL1B secr inh: -97.9*; SW480 rerep: inconclusive; MCF10A rerep: inconclusive

Results for COc1ccc(Nc2nccc(-c3cccc(N)c3)n2)cc1 ?
PINK1 modulator: -1.5%; IL1B secr inh: -86.7*; SW480 rerep: inconclusive; MCF10A rerep: inconclusive; ATXN2 expr inh: -54.6%; S2 tox: inconclusive

What do the screens show for `C=CCn1c(-c2sc3nc(C)cc(C)c3c2N)n[nH]c1=S`?
PINK1 modulator: -2.0%; IL1B secr inh: 16.3; SW480 rerep: 26.4%; MCF10A rerep: 9.2µM*; ATXN2 expr inh: 25.6%; S2 tox: inactive

Results for CCOC(=O)/C(=N/Nc1ccc(OC)cc1)N1CCCc2ccccc21 ?
PINK1 modulator: 2.7%; IL1B secr inh: -53.0*; SW480 rerep: -0.2%[9.22 µM]; MCF10A rerep: 14.0%; ATXN2 expr inh: 4.4%; S2 tox: inactive

What do the screens show for `Cc1ccc(S(=O)(=O)N2CCN(c3nc(-c4cccnc4)nc4ccccc34)CC2)cc1`?
PINK1 modulator: -0.2%

Results for O=C(CNc1ccc(F)cc1)N/N=C/c1c(O)ccc2ccccc12 ?
PINK1 modulator: -0.2%; IL1B secr inh: 177.0; SW480 rerep: inconclusive; MCF10A rerep: 10.4%; ATXN2 expr inh: 4.47µM*; S2 tox: inconclusive

How did COc1cc(Cl)c(S(=O)(=O)N2CCCC2)cc1Cl do in these assays?
PINK1 modulator: 1.6%; IL1B secr inh: 7.1; SW480 rerep: -14.0%[1.84 µM]; MCF10A rerep: inconclusive; ATXN2 expr inh: -3.6%; S2 tox: inactive

What do the screens show for `COc1ccc(C(=O)NCC2Cc3c(F)ccc(-c4nc(C)cnc4C)c3O2)cc1F` (centres undefined)?
PINK1 modulator: -0.1%; S2 tox: inconclusive

How did COc1ccc(/C=C2\SC(=O)N(CCC(=O)Nc3ccccc3)C2=O)cc1OC do in these assays?
PINK1 modulator: 10.9%; IL1B secr inh: 11.0; SW480 rerep: -39.4%; MCF10A rerep: -2.2%; ATXN2 expr inh: -14.5%; S2 tox: inconclusive

How did N#Cc1cc2c(=O)n3ccccc3nc2n(Cc2cccnc2)c1=O do in these assays?
PINK1 modulator: 0.6%; IL1B secr inh: 8.3; SW480 rerep: 2.31µM*; MCF10A rerep: 11.6µM*; ATXN2 expr inh: 5.0%

Results for CCOC(=O)/C=C/C(=O)Nc1nccs1 ?
PINK1 modulator: 17.0%; IL1B secr inh: -85.9*; SW480 rerep: inconclusive; MCF10A rerep: 18.4µM*; ATXN2 expr inh: 3.7%; S2 tox: inactive

What do the screens show for `COc1ccc2oc(/C=C/N(C)C)c(C(=O)c3ccc(Cl)cc3)c2c1`?
PINK1 modulator: 6.2%[38.3 µM]; IL1B secr inh: -2.4; SW480 rerep: 18.0%; MCF10A rerep: 6.31µM*; ATXN2 expr inh: inconclusive; S2 tox: inactive

What do the screens show for `CCOC(=O)c1cc(-c2ccc(C)cc2)n(CC(=O)Nc2ccccc2F)c1C`?
PINK1 modulator: 4.1%; ATXN2 expr inh: 11.3%; S2 tox: inactive

How did CCOc1ccccc1NC(=O)Cn1ncc2c(=O)oc3ccc(C)cc3c21 do in these assays?
PINK1 modulator: -1.2%

Results for CCC(=O)OCCNc1cc(Sc2nc3ccccc3[nH]2)c2nonc2c1[N+](=O)[O-] ?
PINK1 modulator: -2.6%; IL1B secr inh: -100.9*; SW480 rerep: 10.3µM*; MCF10A rerep: 1.3µM*; ATXN2 expr inh: 28.2µM*; S2 tox: 28.2µM*

What do the screens show for `COC(=O)C=C1CCC2C3CCC4=CC(=O)C(Br)CC4(C)C3C(=O)CC12C` (centres undefined)?
PINK1 modulator: 3.8%; IL1B secr inh: -94.6*; SW480 rerep: inconclusive; MCF10A rerep: inconclusive; ATXN2 expr inh: 31.6µM*

Screening results deposited in PubChem by National Center for Advancing Translational Sciences (NCATS).
